Tests used:
Assay in all cases: PBM binding z-score (relative to random genomic background probes); higher = stronger binding; sequences stand for … in GC…GCGATTGACAGCGTAGAATGAAGG
[1] = tested on: FXR:RXRa (NR concentration 270 nM, RXRa partner concentration 90 nM)
How it was run: (§1)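 On custom Agilent 4×180K arrays, double-stranded probes with 34-nt variable regions carried direct-repeat seeds, single-nucleotide variants, half-site ablations or random human genomic background. Ligand-free nuclear receptor dimers were applied for 1 h, and binding was read with antibodies against each partner (one per run). Binding z-scores come from regression-normalized fluorescence, with the random background probes as reference.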

[2] = tested on: LXRa:RXRa (NR concentration 270 nM, RXRa partner concentration 90 nM)
How it was run: as §1

[3] = tested on: LXRa homodimer (NR concentration 270 nM)
How it was run: as §1

[4] = tested on: LXRb:RXRa (NR concentration 270 nM, RXRa partner concentration 90 nM)
How it was run: as §1

[5] = tested on: LXRb homodimer (NR concentration 270 nM)
How it was run: as §1

[6] = tested on: PPARa:RXRa (NR concentration 270 nM, RXRa partner concentration 90 nM)
How it was run: as §1

[7] = tested on: PPARg:RXRa (NR concentration 180 nM, RXRa partner concentration 90 nM)
How it was run: as §1

[8] = tested on: PPARg:RXRa 270nM:90nM, anti-RXR (NR concentration 270 nM, RXRa partner concentration 90 nM)
How it was run: as §1

[9] = tested on: PPARg:RXRa 30nM:10nM, anti-RXR (NR concentration 30 nM, RXRa partner concentration 10 nM)
How it was run: as §1

[10] = tested on: PPARg:RXRa 90nM:30nM, anti-RXR (NR concentration 90 nM, RXRa partner concentration 30 nM)
How it was run: as §1

[11] = tested on: PPARg:RXRa DBDmut IVT, anti-RXR (DBD mutation: RXRa K156A/R161A, NR concentration 270 nM, RXRa partner concentration 90 nM)
How it was run: as §1

[12] = tested on: PPARg:RXRa IVT, anti-PPARg (NR concentration 270 nM, RXRa partner concentration 90 nM)
How it was run: as §1

[13] = tested on: PPARg DBDmut:RXRa IVT, anti-PPARg (DBD mutation: PPARg1 K132A/R137A, NR concentration 270 nM, RXRa partner concentration 90 nM)
How it was run: as §1

[14] = tested on: PPARg DBDmut IVT, anti-PPARg (DBD mutation: PPARg1 K132A/R137A, NR concentration 270 nM)
How it was run: as §1

[15] = tested on: PPARg homodimer (NR concentration 180 nM)
How it was run: as §1

[16] = tested on: PXR:RXRa (NR concentration 270 nM, RXRa partner concentration 90 nM)
How it was run: as §1

[17] = tested on: PXR homodimer (NR concentration 270 nM)
How it was run: as §1

[18] = tested on: RARa:RXR (NR concentration 270 nM, RXRa partner concentration 90 nM)
How it was run: as §1

[19] = tested on: RARa homodimer (NR concentration 270 nM)
How it was run: as §1

[20] = tested on: RARb:RXRa (NR concentration 270 nM, RXRa partner concentration 90 nM)
How it was run: as §1

Sequence | PBM binding z-score [1] | PBM binding z-score [2] | PBM binding z-score [3] | PBM binding z-score [4] | PBM binding z-score [5] | PBM binding z-score [6] | PBM binding z-score [7] | PBM binding z-score [8] | PBM binding z-score [9] | PBM binding z-score [10] | PBM binding z-score [11] | PBM binding z-score [12] | PBM binding z-score [13] | PBM binding z-score [14] | PBM binding z-score [15] | PBM binding z-score [16] | PBM binding z-score [17] | PBM binding z-score [18] | PBM binding z-score [19] | PBM binding z-score [20]
AGAACGAGGGCACGCTCAGTTGATAGCAGAGTAG | 0.582 | 0.413 | -0.836 | 0.0167 | -0.804 | 2.06 | 2.08 | 1.64 | 0.279 | 0.796 | 3.98 | 4.09 | 0.654 | 0.271 | 0.0615 | 0.642 | 0.028 | 0.591 | -0.377 | 2.64
TGAATAAGGTTATAAGATCAGGGAACGTTGCAAA | 1.45 | 1.38 | 0.228 | 1.24 | -0.00633 | 2.31 | 0.925 | 1.57 | 1.06 | 1.53 | 0.667 | 1.08 | 1.27 | 0.778 | 0.811 | 0.858 | -0.117 | 1.6 | 0.729 | 1.67
GGAACGAGGGTATTCGAGTTGATAGCATGGCGAT | 0.27 | 2.1 | -0.446 | -0.313 | -1.2 | -0.309 | 0.371 | -0.244 | -0.476 | -0.646 | 0.383 | 0.201 | -0.0387 | -0.595 | -0.648 | 1.19 | -0.17 | 0.11 | -0.18 | -0.145
AGAATGAGGTTACCAAAGATCAGGCAAACGCTTG | 1.67 | 5.94 | -0.392 | 3.24 | -0.531 | 3.41 | 2.77 | 2.57 | 0.868 | 1.84 | 3.6 | 3.49 | 0.423 | 0.272 | 0.661 | 1.24 | -0.362 | 2.11 | -0.358 | 2
ATCGATAGGTCGAGGTGAGTATAGAGAAAGGGAA | 0.48 | 0.636 | -0.293 | 0.566 | -0.118 | 2.02 | 0.873 | 0.711 | 0.245 | 0.369 | -0.366 | 1.03 | 0.292 | 0.326 | 0.276 | 0.415 | -0.0359 | 0.853 | 0.359 | 1.94
CATACAGGGTCAGCTAGGTCAGAGTAGGGACGGC | 5.34 | 3.88 | 0.985 | 3.24 | 0.645 | 4.72 | 4.42 | 3.93 | 0.846 | 2.42 | 1.85 | 3.37 | 1.35 | 1.12 | 3.26 | 3.65 | 1.7 | 4.31 | 1.02 | 4.44
GCTTCTAGGTCAGGTTGGTCAGCTAACGGGTACG | 1.94 | 1.19 | -0.092 | 1.17 | 1.34 | 2.57 | 3.16 | 3.17 | 0.647 | 2.22 | 6.57 | 5.9 | 1.46 | 0.392 | 1.61 | 0.562 | 0.241 | 1.26 | 0.169 | 3.53
CGAACTAGGTCAAGGACACTGAATCTCCGCACGC | 3.6 | 2.34 | 0.392 | 1.61 | -0.129 | 4.59 | 7.39 | 6.12 | 3.48 | 5.6 | 8.19 | 8.2 | 2.38 | 0.508 | 1.58 | 1.44 | 0.0266 | 1.97 | 0.291 | 4.04
ATCTCGAGGTAACCAAGTTCAGTGAATGCCGAAC | 0.65 | 1.14 | 0.25 | 0.608 | -0.105 | 1.25 | 0.211 | 0.361 | -0.167 | 0.304 | 0.433 | 1.72 | 0.594 | 0.0274 | -0.0303 | 3.06 | 2.57 | 1.04 | -0.305 | 1.5
CGTCCAAGGTCAAGGTCTGTGAAAGAGACTCGAA | 7.12 | 4.99 | 0.422 | 3.92 | 0.346 | 5.39 | 4.93 | 5.76 | 1.41 | 3.96 | 3.42 | 3.88 | 2.1 | 0.39 | 4.29 | 3.72 | 0.462 | 4.54 | 1.7 | 5.24
GTACCAAGGTGAATATGTCGTTGATGAGTAGGCG | 0.455 | 0.146 | -0.0291 | -0.0194 | -0.329 | 0.873 | 0.753 | 0.42 | 0.0719 | 0.185 | 1.28 | 1.95 | 0.633 | 0.3 | 1.32 | -0.126 | 0.282 | 0.44 | 0.46 | 1.22
TCTTGTAGATCAGTAGGTTAAGAAAGCTGGCCAA | 0.172 | 0.646 | 0.128 | 0.552 | 0.098 | 1.12 | 0.0222 | 1.98 | 2.94 | 2.31 | 2.89 | 2.61 | 0.246 | 0.243 | 0.822 | 0.448 | 0.0641 | 0.921 | 0.433 | 0.272
TCATATAGGTAAAGGTGAAAGTAGAACGATATGA | 1.05 | 1.4 | -0.101 | 1.28 | 0.0204 | 3.29 | 4.62 | 4.54 | 4.45 | 4.86 | 4.02 | 4.56 | 2.33 | 2.14 | 1.55 | 1.08 | -0.104 | 1.42 | 0.341 | 2.02
TAGCCTAGGTCATGGGCCACTATACCACGCGAAC | 4.16 | 3.63 | 0.886 | 2.81 | 0.0878 | 4.15 | 4.04 | 4.19 | 1.48 | 3.31 | 2.09 | 3.43 | 0.102 | -0.16 | 1.27 | 1.72 | -0.144 | 2.66 | -0.0929 | 3.8

Reference: the supplement of paper PMC6555819
